# Source: PubChem BioAssay
# The list is not random: actives were taken first. Their share in the collection is about 11%.
# USP17 inh = human USP17-like deubiquitinase inhibition; A8MUK1; purified USP17, Ub-rhodamine cleavage fluorescence, 3 h; inhibition, % at 50 µM; 47,000 tested, 6.5% active
# USP28 block = human USP28 deubiquitinase inhibition. purified USP28, Ub-rhodamine cleavage fluorescence, 30 min. Q96RU2. inhibition, % at 25 µM. AID 1645857. 47,000 tested, 3% active
# USP30 inh = blocks human USP30 ubiquitin-rhodamine cleavage; 47,000 tested, 5.3% active; inhibition, % at 25 µM; Q70CQ3; AID 1645860; purified USP30, Ub-rhodamine cleavage fluorescence
# Target sequence (Q70CQ3 whole entry, looked up): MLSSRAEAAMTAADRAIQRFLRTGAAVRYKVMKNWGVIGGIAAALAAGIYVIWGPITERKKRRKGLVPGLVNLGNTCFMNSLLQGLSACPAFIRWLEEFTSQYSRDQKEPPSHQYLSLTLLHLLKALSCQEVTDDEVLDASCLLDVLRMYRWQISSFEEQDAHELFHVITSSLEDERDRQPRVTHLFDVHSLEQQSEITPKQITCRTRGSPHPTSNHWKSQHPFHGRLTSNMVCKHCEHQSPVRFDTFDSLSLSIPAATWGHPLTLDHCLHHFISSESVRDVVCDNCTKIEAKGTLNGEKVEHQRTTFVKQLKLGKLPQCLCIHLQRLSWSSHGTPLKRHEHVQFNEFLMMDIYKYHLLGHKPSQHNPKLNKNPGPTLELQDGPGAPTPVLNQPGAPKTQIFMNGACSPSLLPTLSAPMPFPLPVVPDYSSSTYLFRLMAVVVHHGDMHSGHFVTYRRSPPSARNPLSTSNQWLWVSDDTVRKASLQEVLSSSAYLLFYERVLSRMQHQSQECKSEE
# Numbers without * were called inactive; i = inactive; . = not tested or not shown. Rule as the data show it: active = inhibition above about 30%; inactive = the rest.
SMILES,USP17 inh,USP28 block,USP30 inh
Cc1ccc(N(C)S(=O)(=O)C2CCS(=O)(=O)C2)cc1 (stereo unspecified),14,18,31*
Cc1cc2nc(NC(=O)NC3CCCCC3)sc2cc1C,-39,14,36*
COc1cc2c(cc1OC)-c1c(c(C(=O)O)nn1-c1ccc(F)cc1)C2,0,3,10
Cc1ccc(C)c(NC(=O)CSc2nnc(Cc3cccc4ccccc34)n2C)c1,-13,45*,0
CCOc1ccc(CC(=O)N2CC(C(=O)NC)C3(CCCC3)C2)cc1 (stereo unspecified),6,3,22
CCOc1ccc(NC(=O)CSc2nnc(Cc3cccc4ccccc34)n2C)cc1,65*,67*,46*
Cc1ccc(CNC(=O)C2CCN(c3nc4nc[nH]c(=O)c4s3)CC2)cc1C,7,4,12
Cc1ccccc1-c1cc(C(=O)NCCN2CCOCC2)c2ccccc2n1,-19,.,.
CN1C(=O)OC[C@@H]2CCN(Cc3ccc(N4CCOCC4)cc3)C[C@H]21,2,-1,4
Cc1ccc(C)c(CN2C(=O)c3ccccc3S(=O)c3ccc(C(=O)N4CCN(c5ccccn5)CC4)cc32)c1 (stereo unspecified),18,24,39*
COc1ccccc1NC(=O)N1CCC(c2nc3c(nnn3Cc3ccc(C)cc3)c(=O)[nH]2)CC1,-1,2,0
c1ccc(-n2ncc3c(NCC4CCCO4)ncnc32)cc1 (stereo unspecified),15,6,31*
CCCc1cccc(O)c1CO,-1,4,12
NC(=O)CSc1nnc2ccc(-c3ccc4c(c3)OCO4)nn12,4,0,2
CCOC(=O)c1cc(OCC(=O)Nc2ccc(C)cc2)c2cc(Cl)ccc2n1,19,2,5
Cn1cccc1C(=O)N1C[C@@H]2C[C@H]1C[C@@H]2NC(=O)c1ccccc1,-5,-4,-18
O=C(Nc1ccccc1)N1CCCN(c2c(Cl)cncc2Cl)CC1,20,21,32*
Cc1nn(-c2ccc(Br)cc2)cc1-c1noc(C(=O)N2CCOCC2)n1,13,3,24
CCc1nc(SCc2ccco2)c2oc3ccccc3c2n1,-16,-12,-28
Cc1ccc(CNc2nc3c(-c4ccc(C)cc4)nnn3c3ccccc23)cc1,5,-4,0
CCN1CCN(c2cc(C)c3cc(NC(=O)c4ccco4)ccc3n2)CC1,13,4,-14
CCOc1ccc(-n2nnnc2-c2ccccn2)cc1,5,10,31*
CCCOC(=O)c1cc(NC(=O)c2cccnc2)ccc1N1CCOCC1,5,8,21
O=C(Cn1nc(-c2ccco2)ccc1=O)Nc1cccc(Br)c1,37*,12,29
COc1ccc(CC(=O)Nc2c(NCc3ccccc3)c3ccccc3oc2=O)cc1,85*,34*,75*
SMILES,USP17 inh,USP28 block,USP30 inh
COc1ccccc1CNc1nc2cc(C)ccc2cc1-c1noc(C)n1,-3,.,.
O=[N+]([O-])c1ccc(-c2nc3ccccn3c2Br)cc1,39*,7,44*
Cc1noc(C)c1CNC(=O)c1ccc2c(c1)OCO2,12,6,9
O=S(=O)(c1ccc(F)cc1)N1CCCC1c1ccnc(Nc2cnccn2)n1 (stereo unspecified),47*,45*,73*
COC(=O)c1ccccc1NC(=O)CSc1ncnc2c1oc1ccccc12,13,-4,33*
Cc1occc1-c1nnc(SC(C)C(=O)Nc2ccccc2)o1 (stereo unspecified),-3,0,0
COc1ccccc1CNC(=O)c1cnn2c3c(cnc12)CCCCC3,16,17,15
Cc1cccc(NC(=O)CSc2ncnc3c2sc2nc(N4CCOCC4)c4c(c23)CC(C)(C)OC4)c1,0,2,10
CCNC(=O)NC(=O)COC(=O)c1c2c(nc3ccccc13)/C(=C/c1ccccc1)CC2,-152,-236,i
O=C(Cn1cnc2c(c1=O)CCCC2)NC1CCCC1,-2,-8,9
CC(C)C1Cc2c(sc3nc(SCC(=O)Nc4cccc5ccccc45)nc(N)c23)CO1 (stereo unspecified),52*,-9,-44
CCCn1c(=O)c2cc(C(=O)NCc3ccccc3C)nn2c2ccccc21,1,9,23
Cc1ccc(N2CC(C(=O)NCCc3ccc(Cl)cc3)CC2=O)cc1 (stereo unspecified),41*,-5,4
COc1cc(N)c(Cl)cc1C(=O)OCC(=O)Nc1ccc2c(c1)OCCO2,20,37*,0
O=C(c1cn(-c2ccc(F)cc2)nn1)N1CCCCC1,4,7,20
Cc1cc(C)cc(NC(=O)Cc2csc(NC(=O)Nc3cccc(Cl)c3)n2)c1,12,24,32*
O=C(Nc1nc2c(s1)CCC2C(=O)Nc1ccc2c(c1)OCO2)c1ccccc1 (stereo unspecified),25,7,-14
CCOc1ccc(-n2c(SCC(=O)Nc3ccc(C)cc3)nnc2-c2c[nH]c3ccccc23)cc1,63*,18,56*
CC(=O)Nc1onc(C)c1-c1ccc(C)c(S(=O)(=O)Nc2ccccc2C)c1,-7,-5,-19
O=C(Nc1nnc(C2CC2)s1)c1ccc2c(=O)n3c(nc2c1)CCCCC3,-7,-15,-42
Cc1nnc(Sc2cc(C(=O)NCc3ccco3)c3ccccc3n2)s1,12,-15,-64
O=C1C/C(=C\c2cccc([N+](=O)[O-])c2)Cc2ccccc21,8,30,38*
COc1ccc(C2C3=C(CC(C)(C)CC3=O)Nc3onc(C)c32)cc1O (stereo unspecified),10,3,-1
O=C(COC(=O)C(Cc1c[nH]c2ccccc12)NC(=O)c1ccccc1Cl)Nc1ccc([N+](=O)[O-])cc1C(F)(F)F (stereo unspecified),-1,-3,-2
COc1ccc(S(=O)(=O)NCc2ccc(C(=O)N3CCN(c4ccccn4)CC3)cc2)cc1,6,3,11
Cc1ccc(-n2ncc(C(=O)NCc3cccnc3)c2C2CCNCC2)cc1,-23,-11,-18
O=C1N(Cc2cccnc2)CCN1c1ccc(F)c(Cl)c1,8,.,.
O=S(=O)(c1cccc2cccnc12)N(CCN1CCCC1)C1CCN(CCc2ccc(Cl)cc2)CC1,-25,-11,-57
O=C1CCSc2ccccc2N1Cc1ccccc1F,0,25,14
Cc1ccc2c(c1)C(=O)N1CCCC1C(=O)N2CC(=O)NC(C)c1ccccc1 (stereo unspecified),-1,-1,-5
